Screening data from PubChem.
Most compounds without a hit are left out; they make up all but 4.5% or so of the library.
PrP UTR inh: inhibition of PrP 5' UTR reporter expression; cell-based PrP 5' UTR mRNA reporter, plate reader; inhibition, % (no concentration beside the values); hit rate 0.35% among 340,000; AID 488862, 2010; in the data active = inhibition above about 52%
FBA Mtb inh: Mtb FBA enzyme inhibitors, primary screen, biochemical, fluorescence, strain H37Rv; inhibition, % at 1 µM; Fructose-bisphosphate aldolase (Mycobacterium tuberculosis (strain ATCC 25618 / H37Rv)), …; purified M. tuberculosis FBA, fluorescence read-out; hit rate 2.3% among 360,000; in the data active = inhibition above about 27%
GDH-TPI counter: GDH-TPI coupling enzyme inhibitors, primary screen, artefact control for M. tuberculosis FBA inhibitor project, biochemical, absorbance, full deck | hit rate 1.2% among 360,000 | inhibition, % at 4.8 µM | GDH-TPI coupled enzyme counterscreen, NADH absorbance | AID 588335, 2011; in the data active = inhibition above about 30%
BJeLR lethal: MLPCN primary cell-based screen for lethality selective to Ras in HRASV12 cells. inhibition, % (concentration not given with the values). AID 1554, 2009. hit rate 0.17% among 300,000. BJeLR (HRASV12) viability, CellTiter-Glo ATP luminescence, 48 h; in the data active = inhibition above about 50%; inconclusive = no clear call, values can overlap the other calls
PrPC TRFRET: inhibitors of human cell surface prion protein PrPC, primary screen, cell-based, TR-FRET; Major prion protein (Homo sapiens), P04156; TR-FRET read-out; inhibition, % at 13.8 µM; hit rate 0.43% among 370,000; AID 720596, 2013; in the data active = inhibition above about 24%
PfHsp40 yeast: rescue of yeast from PfHsp40 toxicity, primary screen, S. cerevisiae, ATP luminescence; S. cerevisiae expressing PfHsp40, growth rescue; hit rate 0.68% among 340,000; growth rescue, % at 12.5 µM; in the data active = growth rescue above about 28%, passing the limit was not always enough; inconclusive = no clear call, values can overlap the other calls;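 also: yeast W303a lacking pdr1 and pdr3 grown in galactose medium; growth measured after three days at 30 °C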
PrPC confirm: confirmation of inhibitors of cell surface human prion protein, confirmation, cell-based, TR-FRET. shares compounds with PrPC TRFRET. inhibition, % at 13.8 µM. cell surface PrPC level. AID 743200, 2013. hit rate 65% among 1,500; in the data active = inhibition above about 25%
LD9 tox: cytotoxicity in LD9 cells, cytotoxicity control for cell surface PrPc inhibitor project, cell-based, luminescence, high throughput | hit rate 29% among 1,500 | inhibition, % at 13.8 µM | luminescence viability | shares compounds with PrPC TRFRET; in the data active = inhibition above about 9.5%
A number is an active result; – = inactive; ? = inconclusive; · = not tested or not shown; + = active, no number.

SMILES	PrP UTR inh	FBA Mtb inh	GDH-TPI counter	BJeLR lethal	PrPC TRFRET	PfHsp40 yeast	PrPC confirm	LD9 tox
COc1ccccc1NC(=O)CSc1nnc(C2CCCCC2)n1-c1ccccc1	–	–	–	–	–	–	·	·
Cc1cc(Br)cn2c(Cc3ccccc3)c(-c3ccco3)nc12	·	–	·	·	35.5	·	50.3	–
CC(C)CC(NC(=O)CCCNC(=O)CCC(=O)OC1O[C@H]2OC3(C)CC[C@H]4[C@H](C)CCC(C1C)C24OO3)C(=O)O (stereo not given in full)	–	–	–	–	28.0	195.8	37.8	19.6
CC[C@@H]1C[C@H]2CC[C@H](O2)[C@H](C)C(=O)O[C@@H](C)C[C@@H]2CC[C@@H](O2)[C@@H](C)C(=O)O[C@H](C)C[C@H]2CC[C@H](O2)[C@H](C)C(=O)O[C@@H](C)C[C@@H]2CC[C@@H](O2)[C@@H](C)C(=O)O1	·	·	·	·	39	·	56	55
COc1ccc(-c2cn[nH]c2-c2ccc(OC)cc2O)cc1	–	–	–	–	–	–	·	·
CCCCNC(=O)C1c2ccccc2OCC(=O)N1CCc1ccc(OC)c(OC)c1 (stereo not given)	·	·	·	·	–	·	·	·
CCCC(=O)c1ccc(OCc2cn(CC(=O)c3ccc(O)cc3)nn2)cc1	–	–	–	·	27.8	–	–	–
NC(Cc1ccccc1)c1csc(NC(=O)Nc2ccccc2Oc2ccccc2)n1 (stereo not given)	·	–	–	·	25	·	27	–
Cc1ccccc1C(=O)NCC(=O)OC1CCCCC1=O (stereo not given)	–	–	–	–	–	–	·	·
Cc1ccc(S(=O)(=O)N2CCC(C(=O)OC(C)C(=O)N(C)c3ccccc3)CC2)cc1C (stereo not given)	–	–	–	·	–	–	·	·
CCOC(=O)c1c(C)[nH]c(C(=O)C(C)OC(=O)c2cccc(OCc3c(C)noc3C)c2)c1C (stereo not given)	–	–	–	–	38	–	26	–
O=c1c2ccccc2nc2n1C(CSCc1ccc(Cl)cc1)CS2 (stereo not given)	–	–	–	–	26	–	–	14
O=C(c1cccc(C(F)(F)F)c1)N1CC[C@H]2[C@H](CCCN2Cc2ccc(F)cc2)C1	·	·	·	·	–	·	·	·
COc1ccc(C[N+]2=C(N)NC3=C(C)Cn4c(=O)n(-c5ccccc5)c(=O)n4C3C2)c(OC)c1 (stereo not given)	·	·	·	·	–	·	·	·
COC(=O)/C=C1/S/C(=N/N=C/c2ccco2)NC1=O	·	–	–	–	–	·	·	·
COc1ccc(NC(=O)NC23CC4(C)CC(C)(CC(C)(C4)C2)C3)cc1	–	–	–	–	–	–	·	·
Cc1cc(Cl)ccc1N(CC(=O)NCc1ccc2c(c1)OCO2)S(C)(=O)=O	–	–	–	–	–	–	·	·
O=c1oc2ccccc2c(O)c1[C@H]1c2ccc(O)cc2Oc2c1c(=O)oc1ccccc21	–	–	–	–	41.5	–	56.6	–
CCOC(=O)Cc1csc(NC(=O)c2cc3c(s2)CCCC3)n1	–	–	30.9	–	29.9	–	24.6	–
O=C(O)c1cccc(Br)c1	–	–	–	·	–	–	·	·
CCS(=O)(=O)c1ncc(Cl)c(C(=O)Nc2ccc(C)cc2)n1	–	–	–	–	41.9	–	44.3	84.8
COc1ccc(OC)c(C2NC(=O)N(C)C(C)=C2C(=O)OCc2ccccc2)c1 (stereo not given)	–	–	–	–	68	–	79	–
O=C(COc1coc(CN2CCc3ccccc3C2)cc1=O)N1CCOCC1	–	–	–	–	–	–	·	·
COC(=O)[C@H](CC1(c2cn(S(=O)(=O)CC[Si](C)(C)C)c3ccccc23)C(=O)Nc2ccccc21)NC(=O)OC(C)(C)C (stereo not given in full)	·	·	·	·	46.7	·	59.0	–
Cn1cc([C@]2(O)C(=O)Nc3ccccc32)c2ccccc21	·	·	·	·	–	·	·	·
SMILES	PrP UTR inh	FBA Mtb inh	GDH-TPI counter	BJeLR lethal	PrPC TRFRET	PfHsp40 yeast	PrPC confirm	LD9 tox
CCc1cccc(NC(=O)CC2Oc3ccccc3NC2=O)c1 (stereo not given)	–	–	–	–	–	–	·	·
COC(=O)NNC(=O)COc1ccc2ccccc2c1Br	–	–	–	–	34.4	–	49.1	–
Cc1c(C(=O)NCc2ccc3c(c2)cc(C)n3C)cccc1[N+](=O)[O-]	–	–	–	–	34	–	–	–
COc1ccc(-c2c(-c3ccc4c(c3)OCO4)c3ccccc3n2C)cc1	–	–	–	·	–	–	·	·
O=[N+]([O-])c1ccc(N2CCOCC2)c2c1no[n+]2[O-]	·	–	–	·	28.6	·	44.7	98.3
CCOC(=O)C1=C(c2ccccc2)NC(=O)NC1c1ccc(O)c(Cl)c1 (stereo not given)	–	–	–	–	36	–	49	52
CCC(CO)Nc1ncnc2c1cnn2-c1ccc(Cl)cc1 (stereo not given)	–	–	–	–	–	–	·	·
COc1ccccc1Nc1nc(N)nc(CCl)n1	–	–	–	–	–	–	·	·
Cc1ccc(-n2nc3c(SCCN4CCOCC4)nnc(C)c3c2C)cc1	–	–	–	–	33	–	56	–
CC(C)[C@@H](NC(=O)OC(C)(C)C)c1cc(C(=O)c2c(-c3ccccc3)[nH]c3ccccc23)c(N)s1	·	·	·	·	41.3	·	29.6	–
O=c1cc(/N=C/c2coc3cc(Br)ccc3c2=O)[nH]c(=S)[nH]1	–	–	–	–	–	–	·	·
Cc1ccnc(NC(=O)Cc2ccc(-c3ccccc3)cc2)c1	–	–	–	–	34.8	–	40.9	–
CCCCNC(=O)CCc1c(C)nc2c(c(C)nn2-c2ccccc2)c1C	–	–	–	–	–	–	·	·
COc1ccc(Oc2cnn(-c3ccccc3)c(=O)c2Br)cc1	–	–	–	–	27	–	36	–
O=C(N/N=C\c1ccco1)c1cncc(Br)c1	·	·	·	–	–	·	·	·
CC(=O)c1sc(NC(=O)Cc2c(F)cccc2Cl)nc1C	–	–	–	–	40.9	–	43.5	–
CC(=O)CC[C@@H]1CC[C@]2(CCCN(S(=O)(=O)C3CCCCC3)C2)O1	·	·	·	·	–	·	·	·
CC(C)C(=O)N1CC[C@H]2[C@H](CCCN2Cc2ccccc2)C1	·	·	·	·	–	·	·	·
C=CCn1c(=O)c2ccccc2n2c(SCC(N)=O)nnc12	–	–	–	–	36	–	35	–
Cc1cc(C)c2c(=O)n3c(nc2c1)C(Cc1ccccc1)NC(=O)c1cc2ccccc2cc1-3 (stereo not given)	·	–	–	·	–	·	·	·
